# Only some compounds are listed: those with a hit (about 8% of all), similar ones and a draw of the others.
# LASV entry inh: qHTS for Inhibitors of binding or entry into cells for Lassa Virus; Lassa virus pseudotype entry inhibition, cell reporter; Potency, µM (titrated, usually from 37.9 µM), for the others: at the highest dose activity change, negative = inhibition, hits mostly inhibitors; 1.2% of 300,000 active; calls by dose curve; tested in HEK293 cells; also: potency is read from the fitted curve at half-maximal effect; % is scaled to controls: 0 for no effect and ±100 for the full control effect; nearly all actives have a fitted effect of over 50% in size
# Marburg entry inh: qHTS for inhibitors of binding or entry into cells for Marburg Virus; Marburg virus pseudotyped entry inhibition, cell reporter; Potency, µM (titrated, usually from 37.8 µM), for inactives: top-dose activity change, negative = inhibition, hits mostly inhibitors; 1.8% of 300,000 active; AID 540276, 2011; calls by dose curve; tested in HEK293 cells; also: potency is read from the fitted curve at half-maximal effect; % is scaled to controls: 0 for no effect and ±100 for the full control effect
# HCV inh: qHTS Assay for Inhibitors of Hepatitis C Virus (HCV) | Huh7.5.1 HCVcc-Cre infection, luciferase reporter, 44 h | AID 651820, 2012 | Potency, µM (doses to about 41.8 µM), for the others: at the top dose activity change, negative = inhibition, hits mostly inhibitors | 3.4% of 340,000 active; active = well fitted inhibition curve with a large enough effect; inconclusive = small, poorly fitted or top-dose-only effect, or another doubt; inactive = no such curve, though single readings can be large or run the other way; also: potency is read from the fitted curve at half-maximal effect; % is scaled to controls: 0 for no effect and ±100 for the full control effect
#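 Cells seeded at 1,000/well and cultured 4 h, then compounds added followed by HCVcc-Cre virus (~0.5 moi). After 44 h further culture, luciferase substrate was added, plates held 15 min at room temperature, and luminescence read for 15 sec.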
# SARS PLP yeast: qHTS of Yeast-based Assay for SARS-CoV PLP | S. cerevisiae expressing SARS-CoV PLpro, growth rescue | 0.19% of 330,000 active | Potency, µM (top dose mostly 32.9 µM), without a hit: at the highest dose activity, positive = growth rescue, usual class: activators | AID 485353, 2010; calls by dose curve; also: potency is read from the fitted curve at half-maximal effect; 0% is about no effect; nearly all actives have a fitted effect of over 55% in size
# HCMV antiviral: qHTS Assay for inhibitors of the human cytomegalovirus (HCMV). 4.5% of 410,000 active. activity change, negative = inhibition, % at 57.5 µM. HFF cells, HCMV-luciferase reporter, 72 h; hits give low values; in the data active = activity change below about -60%; inconclusive = no clear call, values can overlap the other calls; inactive = above about -39%; also: % is scaled to controls: 0 for no effect and ±100 for the full control effect
#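 Cell-based, HFFs, 1000 cells/well, 16 h 37C; cpds in DMSO + HCMV-luc, MOI 1 PFU/cell; 72 h 37C; OneGlo luminescence after 5 min RT; norm. to buffer vs Salinomycin 10uM.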
# FMDV antiviral: High Throughput Screening for Foot and Mouth Disease Virus Antivirals; 1.2% of 410,000 active; FMDV antiviral cell-based qHTS; Potency, µM (titrated, usually from 57.9 µM), for the others: top-dose activity change, negative = inhibition, actives largely listed as inhibitors; calls by dose curve; tested in HEK293T cells; also: read-out not given here; potency is read from the fitted curve at half-maximal effect; % is scaled to controls: 0 for no effect and ±100 for the full control effect; nearly all actives have a fitted effect of over 45% in size
# * = called active by the depositor; ? = inconclusive; . = not tested or not shown; [ ] = remark or other dose.
SMILES,LASV entry inh,Marburg entry inh,HCV inh,SARS PLP yeast,HCMV antiviral,FMDV antiviral
CCC(C)NC(=O)c1ccc(CN2CCc3ccccc3C2)cc1 (centres undefined),.,.,-12.7%,-0.7%,36.3,-12.4%
CCOC(=O)c1ccc2ncc(C(=O)OCC)c(NCCN(C)C)c2c1,.,.,?,.,14.7,-23.4%
COc1ccc(N(C(C)C(=O)N2CCCC2)S(C)(=O)=O)cc1 (centres undefined),.,.,7.0%,-0.9%,-1.3,-10.9%
CCNc1cc(N2CCCC2)ccc1[N+](=O)[O-],2.8%,-11.2%,?,1.9%,-14.1,-8.4%
C(=C\c1nc(N2CCCCCC2)c2ccccc2n1)/c1ccccc1,-4.9%,11.2µM*,?,-52.6%,?,39.8µM*
CCCCCCCC=CC1=CC2(C)CC1(C)C(CCCCCCC)CC2=O (centres undefined),.,17.0%[14.2 µM],.,.,.,.
CCOC(=O)N1CCN(C(=O)C(C)N(c2ccc(Oc3ccccc3)cc2)S(C)(=O)=O)CC1 (centres undefined),-28.2%,-25.9%,?,-2.2%,-65.4*,?
COc1ccc(C(c2nnnn2-c2ccc3c(c2)OCCO3)N2CCC(n3c(=O)[nH]c4ccccc43)CC2)cc1 (centres undefined),.,.,.,.,?,-9.3%
O=C(Nc1ccccc1)c1cc(C2CCCCN2C(=O)c2cccs2)on1 (centres undefined),.,.,.,.,-21.6,-2.6%
CC1CCCCN1C(=O)C1CCN(c2nc(-c3ccccc3)nc3c2CCC3)CC1 (centres undefined),.,.,3.98µM*,1.2%,?,?
C(=NN=C(NN=Cc1cccs1)NN=Cc1cccs1)c1cccs1,?,?,10µM*,.,-2.3,-6.7%
COc1ccccc1CNc1ncnc2c1cnn2-c1ccc(C)cc1,20.7%[46.1 µM],.,.,.,-28.3,-6.1%
CCCCn1cnc2cc(NCc3ccccc3Cl)ccc21,?,12.6µM*,.,.,?,-2.2%
CCOc1ccc(C(=O)Nc2cccc(C)n2)cc1,?,8.91µM*,-5.2%,-8.2%,-36.0,-18.2%
C=CCn1cc(CN2CCC(C(=O)Nc3cccc(-c4cccc(Cl)c4)c3)CC2)c(C)n1,.,.,5.01µM*,-0.1%,-38.7,?
CCCC(=O)OC1=C(C(C)=O)N(Cc2ccccc2)S(=O)(=O)c2ccccc21,-2.4%[46.1 µM],-0.1%[46.1 µM],.,.,-0.2,-8.6%
Cc1cccc(C)c1-n1nnnc1C(CCc1ccccc1)N1CCC(n2c(=O)[nH]c3ccccc32)CC1 (centres undefined),.,.,.,.,-93.9*,10µM*
Cc1c(NC(=O)c2ccc(CN3CCc4ccccc4C3)cc2)c(=O)n(-c2ccccc2)n1C,?,-11.1%,?,2.8%,?,?
COc1cccc(CN(C)C(=O)c2cc(-c3ccc(F)cc3)nc3ccccc23)c1,?,?,31.6µM*,-1.3%,.,-27.0%
CC1=C(c2ccc(C(C)C)cc2)S(=O)(=O)N=C1N1CCN(C(=O)c2ccco2)CC1,-2.4%[46.1 µM],9.1%[46.1 µM],-8.1%,24.1%,-20.6,?
O=C(C[C@H]1CC[C@@H](NS(=O)(=O)c2ccccc2)[C@@H](CO)O1)NCc1ccc(Cl)c(Cl)c1,.,.,.,.,8.0,-23.8%
CCCCCCN1C(=O)CC(NC(=O)OCC2c3ccccc3-c3ccccc32)C/C=C\C1C(C)C (centres undefined),.,.,?,-12.7%,?,-11.8%
CCN(c1ccccc1)S(=O)(=O)c1ccc(OC)c(NC(=O)C2=NN(c3ccccc3)C(=O)CC2)c1,0.316µM*,?,?,-4.1%,-17.2,-3.8%
Cc1ccc(NCCN(C)C)c2c(=O)c3cc(O)ccc3sc12,3.98µM*,?,10µM*,.,-98.7*,-23.3%
COc1ccccc1NC(=O)Cn1c(=O)n(Cc2ccc3c(c2)OCO3)c(=O)c2oc3ccccc3c21,5.8%[46.1 µM],.,.,.,2.4,-11.6%
SMILES,LASV entry inh,Marburg entry inh,HCV inh,SARS PLP yeast,HCMV antiviral,FMDV antiviral
CCc1nc(C)cc2c1sc1ccccc12,17.3%,11.8%[46.1 µM],?,0.7%,37.9,0.0%
Cc1ccsc1/C=N/Nc1ccc(F)cc1F,17.0%[46.1 µM],?,13.3%,-3.6%,33.7,45.9%
CC(C)CCNc1nc2c(S(=O)(=O)c3ccc(Br)cc3)nnn2c2ccsc12,10.2%[46.1 µM],.,.,.,42.6,-22.8%
CC(=O)OCc1cnc(C)c2oc(=O)c(C(=O)Nc3cc(F)ccc3C)cc12,4.4%[46.1 µM],2.0%[46.1 µM],.,.,9.0,-14.3%
O=C1CN(S(=O)(=O)c2cc(Cl)ccc2Cl)CCN1,9.6%,-22.9%,1.2%,-4.8%,-8.8,28.0%
NC(=O)C1CCN(c2nc(-c3ccccc3)nc3ccccc23)CC1,-6.5%,0.0%,?,-7.8%,-14.6,-27.2%
Cc1ccsc1/C=N/Nc1nc2ccccc2s1,?,?,?,-59.8%,10.5,-9.5%
CCOc1ccc(NS(=O)(=O)c2ccc3c(c2)N(C(C)=O)CC3)cc1,-24.6%,?,10.4%,0.9%,-35.7,-11.7%
CCOc1ccc(CNC(=O)c2ccc3oc(=O)n(Cc4ccccc4)c3c2)cc1,5.01µM*,.,.,.,-16.3,?
CS(=O)(=O)c1ccc(S(=O)CC(=O)OCc2ccccc2)c([N+](=O)[O-])c1 (centres undefined),?,?,?,-2.6%,-100.9*,8.91µM*
CC(=O)c1c(C)n(C2CCCCC2)c2ccc(O)cc12,-3.7%,-9.0%[46.1 µM],10µM*,0.3%,-66.4*,-24.0%
Cc1ccsc1/C=N/Nc1nc(=O)[nH]nc1C,18.3µM*,?,?,-3.0%,-6.5,7.4%
CC(=O)OCc1cnc(C)c2oc(=O)c(C(=O)Nc3cccc(F)c3)cc12,0.794µM*,.,.,.,3.1,-6.1%
N#Cc1ncc(N=Cc2ccc(N(CCCl)CCCl)cc2)s1,0.708µM*,0.794µM*,?,.,-31.6,-26.6%
CCC(C)c1ccc(-c2cc(C(=O)OCC(=O)Nc3cc(C)on3)c3ccccc3n2)cc1 (centres undefined),1.58µM*,?,28.2%,3.8%,57.9,6.2%
COc1ccc(SCC2CN(C)CCC2c2ccc(F)cc2)cc1 (centres undefined),.,.,11.2µM*,.,-10.0,14.3%
O=C(CN1C(=O)C2CC=CCC2C1=O)Nc1nc(-c2ccc(F)c(F)c2)cs1 (centres undefined),.,.,10µM*,-0.2%,-32.1,?
Cc1ccc(C#CC[N+]2(CC#Cc3ccc(C)cc3)CCCCC2)cc1,.,-0.6%,?,2.4%,-100.9*,?
COc1cccc(NC(=O)c2ccc(CN3CCc4ccccc4C3)cc2)c1,.,.,1µM*,0.1%,?,-21.6%
COCC(C)NC(=O)c1ccc(CN2CCc3ccccc3C2)cc1 (centres undefined),.,.,-3.9%,1.3%,-22.5,-12.4%
CCCc1ccc(C2Sc3ccccc3NC3=C2C(=O)c2ccccc23)cc1 (centres undefined),?,?,.,.,-92.6*,-9.4%
COc1cc2c(C(F)(F)F)c(-c3ccsc3)oc(=O)c2cc1OC,.,.,4.9%,-1.9%,-9.2,0.0%
CC(C)(C)c1ccc(C(=O)NC(=S)NCc2cccnc2)cc1,?,?,22.4µM*,-70.4%,-77.9*,-10.8%
